IL-2 act = qHTS of IL-2 Activators. activation, % (series mostly up to about 46 µM). AID 652025, 2013. IL-2 activation reporter assay, cell-based qHTS; stimulated with anti-CD3/CD4/CD28 beads; in transgenic mouse T cells. 0.065% of 360,000 active; in the data active means activation above about 50%; inconclusive means mostly about 30% to 49%; further: 0% is about no effect
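Quantitative HTS in unstimulated transgenic mouse T cells, with memory T cells as non-tolerant control and PMA/ionomycin as tolerance-bypass control. Compound pretreatment lasted 60 minutes before 18 h bead stimulation; EGFP/DsRed fluorescence read.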
Pin1 inhibitor = qHTS Assay to Find Inhibitors of Pin1. Pin1 FP peptide displacement, HiFluor488, 10 min. Potency, µM (titrated, usually from 115 µM), for the others: at the top dose activity, negative = inhibition, hits mostly inhibitors. 0.009% of 390,000 active; active means well fitted inhibition curve with a large enough effect in the polarisation, with a control signal flat, not every such curve was filed as active; inconclusive means small, poorly fitted or top-dose-only effect, or effect the other way, or a change in a side signal; inactive means no such curve, though single readings can be large or run the other way; the % refers to the polarisation; further: potency means the concentration at half of the fitted maximal effect; on the % scale 0 is the no-effect control and ±100 the full control effect
USP2a block = qHTS Assay for Inhibitors of Ubiquitin-specific Protease USP2a Using CHOP2 as the Reporter; 0.01% of 330,000 active; Ubiquitin carboxyl-terminal hydrolase 2 (Homo sapiens), O75604; Potency, µM (doses to about 38.3 µM), inactives show at the top dose activity change, negative = inhibition, hits mostly inhibitors; USP2 core, Ub-CHOP2 coupled fluorogenic reporter, 485/531;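 further: potency means the concentration at half of the fitted maximal effect; plate controls were DMSO wells for no effect and full inhibition by NEM control for full effect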
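Deubiquitinase activity read as fluorescence (485/531 nm) after Ub-CHOP2 cleavage activates the enterokinase reporter on its substrate; USP2 core 10nM, Ub-CHOP2 and substrate 25nM each, 30min compound preincubation then 60min RT; data normalized to NEM, curves fitted.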
PKM2 act = qHTS Assay for Activators of Human Muscle isoform 2 Pyruvate Kinase; Pyruvate kinase PKM (Homo sapiens), P14618; purified PKM2, Kinase-Glo ATP luminescence, activation; response scale: 0% is enzyme alone, no compound; Potency, µM (doses to about 57.5 µM), for inactives: at the highest dose activation, actives largely listed as activators; 0.34% of 260,000 active; AID 1631, 2009; further: potency means the concentration at half of the fitted maximal effect; on the % scale 0 is the no-effect control and ±100 the full control effect; nearly all actives have a fitted effect of over 55% in size
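hPK-M2, >95% pure; 0.1 mM ADP / 0.5 mM PEP final; imidazole pH7.2 buffer w/ 7 mM MgCl2, 50 mM KCl; 1 h RT; Kinase-Glo lum. Intermediate enzyme activity for dual inhibitor/activator qHTS.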
ClpP mod = qHTS Assay for Activators of ClpP. 1.9% of 340,000 active. AID 651965, 2013. ATP-dependent Clp protease proteolytic subunit (Bacillus subtilis (strain 168)), P80244. purified B. subtilis ClpP, FRET peptide cleavage, 20 min. Potency, µM (titrated, usually from 57.5 µM), for inactives: at the top dose activity change, negative = active; active means well fitted falling curve with a large enough effect; inconclusive means small, poorly fitted or top-dose-only effect; inactive means no such curve, though single readings can be large or run the other way; further: potency means the concentration at half of the fitted maximal effect; the source files actives as falling curves though it sought activators and does not explain the sign; nearly all actives have a fitted effect of over 65% in size
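FRET quenching reversal measured ClpP activation: 10 microg/mL B. subtilis ClpP at pH 8 with the FRET-FV decapeptide, read at 430 nm after 320 nm excitation. The 20-min minus 0-min signal was scaled between DMSO/no-enzyme wells and ADEP (5.8 microM final).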
a7 integrin act = qHTS for Activators of Integrin-Mediated Alleviation for Muscular Dystrophy. alpha7betagal myoblasts, beta-gal FDG fluorescence, 48 h. Potency, µM (titrated, usually from 38.3 µM), without a hit: at the highest dose activation, usual class: activators. 0.064% of 350,000 active. AID 624291, 2012;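 further: potency means the concentration at half of the fitted maximal effect; 100% = response of the positive control SU9516; nearly all actives have a fitted effect of over 60% in size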
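alpha7betagal+/- myoblasts (passage 13, 250/well) treated 48 h at 37C with compounds at 1:260 dilution of DMSO stock. Lysed, then beta-galactosidase activity read as FDG fluorescence (ex 480/em 540) after 30 min, with pre-read for autofluorescence.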
Active calls of the source: *; [ ] = remark or other dose. The list is not random: actives were taken first. Their share in the collection is about 1.9%. Unless noted, the call rests on the fitted dose curve; in most records, active means well fitted curve in the direction sought with a large enough effect; inconclusive means small, poorly fitted or top-dose-only effect, or another doubt; inactive means no such curve, though single readings can be large; an effect the other way counts as inactive or inconclusive.

`Cc1ccc(N(CC(=O)Nc2ccccc2C(=O)NCc2ccco2)S(=O)(=O)c2ccccc2)cc1C` gave IL-2 act 0, Pin1 inhibitor 57%, USP2a block 2%, PKM2 act 0%, ClpP mod 22µM* and a7 integrin act 10%.
For COc1cc(NC(=O)CN(C)S(=O)(=O)c2ccc3c(c2)CC(C)N3C(C)=O)cc(OC)c1OC (stereo not given) the results were IL-2 act -2, Pin1 inhibitor -2%, USP2a block 0%, PKM2 act 4%[0.46 µM], ClpP mod 0% and a7 integrin act 10µM*.
For Cn1c(C(=O)NCc2ccccc2F)cc2oc3ccccc3c21 the results were Pin1 inhibitor -1% and ClpP mod 4%.
For COc1cc(=O)n(C)c2ccccc12 the results were IL-2 act -1, Pin1 inhibitor -3%, USP2a block 0%, PKM2 act -3%, ClpP mod -13% and a7 integrin act 2.2µM*.
Screening CC(C)c1ccc(S(=O)(=O)c2n[nH]n3c2nc(=O)c2ccccc23)cc1 returned IL-2 act 0, Pin1 inhibitor 0%, USP2a block -2%, PKM2 act -22%, ClpP mod 25µM* and a7 integrin act 0%.
`OC(Cc1ccc2ccccc2n1)c1c(Cl)cccc1Cl` (stereo not given) gave ClpP mod 0%.
Cc1cc2cc3c(=O)[nH]c(=O)nc-3n(CC(O)C(O)C(O)CO)c2cc1C (stereo not given) was read as IL-2 act 0, Pin1 inhibitor inconclusive, ClpP mod 35µM* and a7 integrin act -18%.
`Cc1cc(-c2ccc(C)c(S(=O)(=O)Nc3ccccn3)c2)on1` gave Pin1 inhibitor inconclusive and ClpP mod 28µM*.
Screening CCOC(=O)N1CCC(NC(=O)CSCc2nc(-c3ccc(OC)c(OC)c3)oc2C)CC1 returned IL-2 act -2, Pin1 inhibitor 5%, USP2a block 2%, PKM2 act -10%, ClpP mod 8.9µM* and a7 integrin act -7%.
`Cc1ccc(S(=O)(=O)c2nnn3c2nc(NC2CCCCCC2)c2sccc23)cc1C` gave Pin1 inhibitor 28% and ClpP mod -19%.
Screening C=C1C=CS(=O)(=O)N(Cc2ccccc2)C1 returned Pin1 inhibitor -2%.
COc1ccc(C(=O)NCCn2cc(SCC(=O)NCCc3ccc(OC)c(OC)c3)c3ccccc32)cc1 was read as Pin1 inhibitor 2% and ClpP mod -3%.
For CCN(C(=O)CCS(=O)(=O)c1cc2[nH]c(=O)c(=O)[nH]c2cc1C)c1ccccc1 the results were Pin1 inhibitor 11% and ClpP mod 32µM*.
O=C(c1ccccc1)n1ccc(-c2cnc(-c3ccccc3)s2)n1 was read as IL-2 act 0, Pin1 inhibitor 1%, USP2a block 1%, PKM2 act 2%, ClpP mod 46% and a7 integrin act 3%.
Screening Cc1cccc(N(CC(O)Cn2c3ccccc3c3ccccc32)S(=O)(=O)c2ccc(F)cc2)c1 (stereo not given) returned Pin1 inhibitor 9% and ClpP mod 32µM*.
`O=C(/C=C/c1ccc2c(c1)OCO2)NCCSCc1ccc(Cl)cc1Cl` gave IL-2 act -1, Pin1 inhibitor 7%, USP2a block 4%, PKM2 act -5%, ClpP mod -1% and a7 integrin act -21%.
Screening CC(C(=O)c1ccccc1)[n+]1ccc(Cl)c2ccc(Cl)cc21 (stereo not given) returned ClpP mod -3%.
For CCOC(=O)c1cnn2c(C)cc(-c3ccc(F)cc3)nc12 the results were IL-2 act 1, Pin1 inhibitor 2%, USP2a block -1%, PKM2 act 0%, ClpP mod 28µM* and a7 integrin act 20%.
`CC(C)(C)N1C(=O)c2ccc(C(=O)Nc3ccc(-c4nc5ccccc5[nH]4)cc3)cc2C1=O` gave IL-2 act -2, Pin1 inhibitor 3%, USP2a block 0%, PKM2 act 6%, ClpP mod inconclusive and a7 integrin act -5%.
`Cc1cc2cc3c(=O)[nH]c(=O)cc-3n(CC(O)C(O)C(O)CO)c2cc1C` (stereo not given) gave IL-2 act -3, ClpP mod -3% and a7 integrin act -12%.
CC(Sc1nnnn1-c1ccc(Cl)cc1)C(=O)NCC(=O)Nc1ccc(F)c(F)c1F (stereo not given) was read as IL-2 act 2, Pin1 inhibitor 4%, USP2a block 1%, PKM2 act -3%, ClpP mod 25µM* and a7 integrin act -25%.
CS(=O)(=O)c1ccccc1-c1nnc(-c2ccc(Cl)cc2)o1 was read as IL-2 act -1, Pin1 inhibitor 1%, USP2a block 2%, PKM2 act 9% and a7 integrin act -14%.
COCc1cc(C)nc2sc3c(c12)NC(c1ccc(O)cc1)N(c1ccc(OC)cc1)C3=O (stereo not given) was read as Pin1 inhibitor 9% and ClpP mod -9%.
Screening CC(C)(C)c1cc(NC(=O)COC(=O)c2nccnc2N)n(-c2ccccc2)n1 returned IL-2 act 5, Pin1 inhibitor 0%, USP2a block 1%, PKM2 act 0%, ClpP mod 22µM* and a7 integrin act 5%.
Screening COC(=O)CN1C(=O)[C@@H]2[C@H](C1=O)[C@@H]1CC(C(=O)OC)=C[C@@H](C(=O)OC)C3C1=C(C(=O)[C@]3(C)NC(=O)c1ccccc1)[C@@H]2C (stereo not given in full) returned Pin1 inhibitor -2%.
COc1ccc(CN2CC[C@H]3C=CC[C@@H](C(=O)NCc4cccnc4)[C@H]3C2=O)cc1OC was read as ClpP mod -3%.
C#CCn1c(=NC(=O)c2ccc(S(=O)(=O)N3CCc4ccccc4C3)cc2)sc2cc(S(N)(=O)=O)ccc21 was read as IL-2 act -1, Pin1 inhibitor 68%, USP2a block -1%, PKM2 act -8%, ClpP mod 28µM* and a7 integrin act -70%.
`Fc1ccc(-n2cc(-c3ccccc3)c3c(NCCc4ccccc4)ncnc32)cc1` gave Pin1 inhibitor -3% and ClpP mod 32µM*.
Nc1ccc(Sc2ccc([N+](=O)[O-])cc2)cc1 was read as IL-2 act -3, Pin1 inhibitor -2%, USP2a block 0%, PKM2 act 1% and a7 integrin act 2%.

Screening data as filed in PubChem BioAssay.
